MITF inh: human MITF inhibition, primary screen | AlphaScreen MITF homodimerization, bead proximity signal | inhibition, % at 2.6 µM | 0.91% of 650,000 active; in the data active = inhibition above about 50%;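 note: 0% = vehicle wells with protein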
GPR151 activ: activators of human GPR151 | AID 1508602 | activation, % at 11.2 µM | 1% of 650,000 active | Q8TDV0 | PathHunter beta-arrestin GPR151 cells, luminescence; in the data active = activation above about 4.9%;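 note: 0% = median of compound wells and 100% = cells with positive control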
TEAD-YAP inh: TEAD-YAP interaction inhibition; inhibition, % at 9.12 µM; HEK-TIYL cells, TEAD-Gal4/YAP UAS-luciferase luminescence; 1.4% of 640,000 active; in the data active = inhibition above about 32%;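 note: 0% = median of test compound wells and 100% = reference inhibitor wells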
FBW7 act: human FBW7 E3 ligase activation, primary screen; Q969H0; AlphaScreen FBW7–phospho-cyclin E peptide binding, activator screen; normalized activity (activation), % at 26.1 µM; 0.13% of 650,000 active; AID 1259310; in the data active = normalized activity above about 1.9%;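 note: purified mutant Fbw7 with reduced substrate affinity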
Target sequence (Q969H0 whole entry, looked up): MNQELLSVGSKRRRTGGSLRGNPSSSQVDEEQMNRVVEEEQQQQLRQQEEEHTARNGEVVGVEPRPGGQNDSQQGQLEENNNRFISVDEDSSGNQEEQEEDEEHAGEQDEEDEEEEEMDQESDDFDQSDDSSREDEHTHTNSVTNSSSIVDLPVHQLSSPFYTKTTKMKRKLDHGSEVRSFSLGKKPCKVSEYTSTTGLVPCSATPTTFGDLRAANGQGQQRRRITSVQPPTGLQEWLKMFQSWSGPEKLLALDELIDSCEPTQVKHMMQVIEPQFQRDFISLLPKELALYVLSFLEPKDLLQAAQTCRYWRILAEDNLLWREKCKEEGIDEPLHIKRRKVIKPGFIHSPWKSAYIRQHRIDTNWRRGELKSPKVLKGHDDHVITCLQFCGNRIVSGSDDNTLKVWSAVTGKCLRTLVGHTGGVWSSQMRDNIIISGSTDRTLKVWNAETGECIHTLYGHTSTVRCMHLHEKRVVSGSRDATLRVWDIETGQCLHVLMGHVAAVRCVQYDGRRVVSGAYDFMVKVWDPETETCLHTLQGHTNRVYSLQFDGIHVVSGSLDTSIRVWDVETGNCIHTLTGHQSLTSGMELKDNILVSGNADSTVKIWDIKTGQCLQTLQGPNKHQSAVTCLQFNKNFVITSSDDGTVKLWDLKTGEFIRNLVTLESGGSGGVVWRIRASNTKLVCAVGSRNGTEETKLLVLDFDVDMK
* marks the source's active call; other numbers are inactive results. Only some compounds are listed: those with a hit (about 3.5% of all), similar ones and a draw of the others.

SMILES | MITF inh | GPR151 activ | TEAD-YAP inh | FBW7 act
c1ccc(CSc2nc3ccncc3[nH]2)cc1 | -11 | -2 | 57* | 0
CCN(CC)c1ccc(/C=N/N2C(=O)c3ccccc3C2=O)cc1 | -2 | 0 | 9 | 0
CSc1nnc(NC(=O)c2ccccc2[N+](=O)[O-])s1 | 1 | -1 | -18 | 0
COc1ccc(Cl)cc1NC1=C(Cl)C(=O)N(Cc2ccccc2)C1=O | 64* | -1 | 72* | 0
O=C(NCCc1ccccc1)N1CCC(c2nnc(C3CC3)s2)CC1 | -7 | 2 | -11 | 2.6*
Cc1ccccc1NC(=O)C/C(N)=N/OCC(=O)N1CCCCCC1 | -7 | 0 | -2 | 0
O=C1C(Cl)=C(Nc2cccc(C(F)(F)F)c2)C(=O)N1Cc1ccccc1 | -9 | 0 | 75* | 0
CCCCOC(=O)C1=C(C)NC(=O)NC1c1ccc(OCCC)cc1 (stereo unspecified) | 5 | 0 | 20 | 0
COCCNC(=S)N/N=C/c1ccc(N2CCOCC2)cc1 | -1 | -1 | 64* | 0
COc1cc(NC(=O)/C=C/c2ccco2)ccc1NC(=O)c1ccco1 | 3 | 1 | -9 | 0
c1ccc(-n2cnc3c(NCc4nc5ccccc5[nH]4)nc(N4CCc5ccccc5C4)nc32)cc1 | 3 | 1 | -13 | 0
CCOc1cc2sc(N3CCC(C(=O)O)CC3)nc2cc1Br | 1 | 2 | 47* | 0
COc1cc(NC(=O)c2cccc(-n3cc(Nc4nnnn4-c4ccccc4)cn3)c2)ccc1N1CCOCC1 | 2 | -1 | 32* | 0
O=C(Cc1ccc2c(c1)OCO2)Nc1cc(Nc2ccccc2-c2nn[nH]n2)c(F)cn1 | -12 | 0 | -9 | 0
O=C(Nc1ccccc1C(=O)N1CCCC1)c1ncoc1-c1ccccc1C(F)(F)F | -12 | 0 | 63* | 0
O=C(/C=C\Nc1cccc(F)c1)c1ccc2c(c1)OCO2 | 0 | -4 | 55* | 0
CCN(CC)S(=O)(=O)c1ccc(Cl)c(C(=O)Oc2cccc(NC(=O)c3ccc(OC)cc3)c2)c1 | 2 | -2 | 67* | 0
CC(C)N(CCNc1nc(Nc2ccc(N3CCOCC3)cc2)nc2c1ncn2-c1ccsc1)C(C)C | -2 | -2 | 39* | 0
CCOC(=O)c1ccc(-n2c(C)c3cnc4nn(-c5ccccc5)c(=O)c-4cc3c2C)cc1 | -4 | -3 | -5 | 0
CCOc1ccc(C(=O)CCC(=O)N2CCNC(=O)C2)cc1 | 16 | 0 | -2 | 0
CC(C)[C@H](NC(=O)c1ccc(Br)cc1)C(=O)O | 6 | 2 | 5 | 0
COc1cccc(/C=N/NC(=O)C(=O)NC(C)c2ccccc2)c1O (stereo unspecified) | 50 | 2 | 10 | -2
COc1ccc(/C=C2/NC(=S)NC2=O)cc1O | 12 | -1 | 40* | 0
COc1ccccc1C(=O)N/N=C/c1cc([N+](=O)[O-])cc(OC)c1O | -10 | -1 | -21 | 1
CCOC(=O)c1ccc(NC(=O)CCN2C(=O)c3cccc4cccc(c34)C2=O)cc1 | -1 | 1 | -3 | 0
SMILES | MITF inh | GPR151 activ | TEAD-YAP inh | FBW7 act
O=C(O)c1cccc(-c2cnc(NCCCc3ccccc3)c3nccn23)c1 | -25 | -1 | -3 | 0
Cc1cc(NC(=O)c2ccccc2Cl)ccc1O | -23 | -4 | 83* | 0
O=C(O)CCC(=O)Nc1cccc(-c2nc3cc4ccccc4cc3[nH]2)c1 | -30 | -6 | 34* | 0
O=C(CC1CCCCC1)Nc1nnc2n1CCS2 | 19 | 1 | -4 | 3.1*
CCOC(=O)c1c(NC(=O)CC)sc2c1CC(C)(C)OC2 | -2 | -1 | -4 | 0
Cn1c(CNc2nc3ccccc3n2CCN2CCOCC2)nc2ccccc21 | 12 | -1 | -13 | 0
CC(C)(c1ccccc1)c1ccc(OCCCNCCN)cc1 | -2 | 1 | 9 | 0
COc1ccc(CNC(=O)c2cnc3ccccn23)cc1 | 8 | 0 | -11 | 0
CCN(C(=O)CCl)c1cccc2ccccc12 | -10 | 3 | 67* | 0
O=CN1CCN(C(=O)COc2ccc(Br)cc2)CC1 | -10 | 1 | 1 | 0
Cc1cccc(OCCCC(=O)Nc2nc3ccccc3[nH]2)c1 | 6 | 2 | 71* | 1
Cc1[nH]c(=O)[nH]c(=O)c1NC(=O)c1sc2nc3ccc(C(C)C)cc3cc2c1N | -2 | 1 | 79* | 0
COc1ccc(COC(=O)C2=C(C)NC(=O)NC2c2ccc([N+](=O)[O-])cc2)cc1 (stereo unspecified) | 11 | 0 | 44* | 0
c1ccc(-c2ccnc(Nc3ccc(-n4ccnn4)cc3)n2)cc1 | 13 | -1 | -24 | 0
CN1CCN(C(=O)c2ccc(-c3nc(NC4CC4)c4ncn(-c5ccccc5)c4n3)cc2)CC1 | 3 | 2 | 41* | 0
COc1cc(C(=O)/C=C/c2cccc(F)c2)ccc1O | 8 | 4 | 56* | 0
O=C(c1cc(-c2ccc(Cl)cc2)nc2ccc(Br)cc12)N1CCN(c2ccc(F)cc2)CC1 | 12 | 1 | 3 | 0
CC(=O)C1=C(c2ccccc2)N(C(C)=O)n2cnnc2S1 | -5 | 1 | 16 | 0
CCCOc1ccc(C2NC(=O)NC(C)=C2C(=O)OC(C(F)(F)F)C(F)(F)F)cc1 (stereo unspecified) | 17 | 1 | 7 | 2.1*
COc1cc2nc(Nc3ccc(C(F)(F)F)cc3)nc(NCCOc3ccccc3)c2cc1OC | -16 | -2 | 2 | 0
CCCc1ccc(-c2ccc(C(=O)Oc3ccc(F)cc3)cc2)nc1 | 14 | 2 | -18 | 0
COc1ccc(/C=C/c2ccc([N+](=O)[O-])cc2)cc1 | 5 | -1 | -73 | 0
O=C(Nc1sc2c(c1C(=O)N1CCCCC1)CCCCC2)c1ccccc1F | 1 | 0 | 5 | 0
COc1ccc2c(c1OC)C(=O)OC2Nc1cccc(NC(C)=O)c1 (stereo unspecified) | 9 | 0 | -2 | 1
CC(C)c1ccc(C2NN=C(c3ccccc3)S2)cc1 (stereo unspecified) | -6 | -7 | 70* | 1
SMILES | MITF inh | GPR151 activ | TEAD-YAP inh | FBW7 act
CC(=O)Nc1ccc(NC(=O)c2cccc(N3CCN(c4ccccn4)CC3)n2)cc1 | -10 | 1 | 36* | 0
CN(CCc1ccccc1)C1CCCN(C(=O)CCc2ccco2)C1 (stereo unspecified) | -10 | -3 | -8 | 0
CC(C)(C)c1nc2scc(-c3ccccc3)c2c(=O)o1 | 3 | 1 | 0 | 0
CC1=C(C(=O)OCC(C)C)C(c2ccccc2F)C2=C(CC(c3cccs3)CC2=O)N1 (stereo unspecified) | 4 | -2 | 33* | 0
O=C(CSc1nc2ccccc2c2nc(-c3ccccc3)nn12)c1ccc(Cl)cc1 | 24 | 0 | 12 | 1
Cc1cccc(CN2CCN(CC(=O)N3CCN(c4cccc(C)c4)C(C)C3)C2=O)c1 (stereo unspecified) | -2 | -1 | 14 | 0
O=C(c1cc(COc2cccc3cnccc23)on1)N1CCN(C(=O)c2cccs2)CC1 | 0 | 3 | 43* | 0

Source: PubChem BioAssay (The Scripps Research Institute Molecular Screening Center)
